Screening results: PubChem BioAssay, several laboratories
M1 agonist – M1 muscarinic receptor agonists, primary screen, CHO-M1 cells, Fluo-4 calcium, agonist mode | B-score at 10 µM | 64,000 compounds, 3% hits | Fluo-4 calcium fluorescence; active compounds read high | Muscarinic acetylcholine receptor M1;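 active means fluorescence rise, raw or as B-score row- and column-corrected plate score, outside the 99.7% band of its plate's samples, either direction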
Pyk2 oligo antag – antagonists of Pyk2 self-association, primary screen, Q293 cells, FERM NanoBiT luminescence, HTS; Protein-tyrosine kinase 2-beta (Homo sapiens), Q14289; active compounds read low; z-score (the deposit names both 25 µM and 10 µM); 99,000 compounds, 0.83% hits; AID 1347419, 2020;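 active means Z-score of -3 or lower, scaled per plate to the spread of control and sample wells; inactive means z-score above -3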;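 further: negative z-score means lost luminescence so less FERM oligomerization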
Target sequence (Q14289 whole entry, looked up): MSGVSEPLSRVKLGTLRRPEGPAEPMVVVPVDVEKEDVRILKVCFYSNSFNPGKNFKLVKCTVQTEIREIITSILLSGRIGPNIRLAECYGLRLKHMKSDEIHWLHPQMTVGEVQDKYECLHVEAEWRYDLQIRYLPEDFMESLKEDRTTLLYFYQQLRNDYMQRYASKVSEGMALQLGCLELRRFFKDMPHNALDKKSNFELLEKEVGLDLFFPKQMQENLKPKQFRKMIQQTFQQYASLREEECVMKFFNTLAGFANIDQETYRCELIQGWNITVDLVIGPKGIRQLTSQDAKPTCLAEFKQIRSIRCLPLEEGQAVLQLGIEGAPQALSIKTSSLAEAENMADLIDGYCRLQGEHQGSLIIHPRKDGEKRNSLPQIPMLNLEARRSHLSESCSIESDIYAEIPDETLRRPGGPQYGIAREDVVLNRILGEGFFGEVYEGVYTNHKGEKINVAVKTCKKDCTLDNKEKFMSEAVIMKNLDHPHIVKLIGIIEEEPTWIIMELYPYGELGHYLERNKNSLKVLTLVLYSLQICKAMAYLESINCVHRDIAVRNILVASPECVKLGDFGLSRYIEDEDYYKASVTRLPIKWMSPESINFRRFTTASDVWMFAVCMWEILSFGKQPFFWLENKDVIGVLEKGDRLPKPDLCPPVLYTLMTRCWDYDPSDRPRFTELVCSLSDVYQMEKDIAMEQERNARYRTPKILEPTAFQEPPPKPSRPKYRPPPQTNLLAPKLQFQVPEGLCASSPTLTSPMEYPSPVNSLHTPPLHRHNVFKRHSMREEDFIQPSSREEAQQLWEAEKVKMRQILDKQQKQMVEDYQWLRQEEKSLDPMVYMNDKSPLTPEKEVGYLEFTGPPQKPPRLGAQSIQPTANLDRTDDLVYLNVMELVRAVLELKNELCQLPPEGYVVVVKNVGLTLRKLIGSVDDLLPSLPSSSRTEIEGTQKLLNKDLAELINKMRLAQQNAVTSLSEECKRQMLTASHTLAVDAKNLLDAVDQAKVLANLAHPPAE
M1 antagonist – antagonists of rat M1 muscarinic receptor; B-score at 10 µM; 64,000 compounds, 3.4% hits; Muscarinic acetylcholine receptor M1 (Rattus norvegicus), P08482; AID 628, 2007; CHO-M1 cells, Fluo-4 calcium, ACh EC80 antagonist mode; active compounds read low;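 active means calcium fluorescence response, raw or row-and-column corrected B-score, differing from the plate sample mean either way at a set confidence level, mostly lower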
Cav3 T inh – Cav3.2 calcium influx blockers – cell-based, Fluo-4 calcium fluorescence, FDSS, MLSMR library, primary screen. Voltage-dependent T-type calcium channel subunit alpha-1H (Homo sapiens), O95180. AID 449739, 2010. B-score at 10 µM. Cav3.2-expressing cells; active compounds read low. 100,000 compounds, 4% hits;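 active means single-dose well whose peak fluorescence ratio is a statistical outlier from its plate by either plate-standardised score or position-corrected B-score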
* hit, by the source's call; x = no result given. This is a sample that favours compounds with a hit; in the whole collection about 7.1% have one here.

SMILES	M1 agonist	Pyk2 oligo antag	M1 antagonist	Cav3 T inh
COc1ccc(/C=N/NC(=O)c2nc(-c3ccccc3)cc(-c3ccccc3)n2)cc1	x	-2.44	x	-7.18*
COc1cccc(CNC(=O)c2cc3oc4ccccc4c3n2C)c1OC	0.0127	0.64	0.133	0.298
COC(C/C=C/C(=O)[C@H](C)OCc1ccccc1)OC	x	x	x	1.79
Cc1nc(CS(=O)(=O)c2ccccc2)cc(Sc2ccc(Cl)cc2Cl)n1	x	-0.4	x	-5.69*
OCCNc1ncnc2c1c(-c1ccccc1)c(-c1ccccc1)n2Cc1ccco1	-0.501	-3.29*	0.426	-4.96*
CCOc1ccc(C(=O)NC(=S)N(Cc2ccccc2)Cc2ccccc2)cc1	x	-0.52	x	-4.63*
COc1cccc(CN(Cc2ccco2)C(c2ccc(F)cc2)c2nnnn2C(C)(C)C)c1 (centres undefined)	4.07	-0.71	0.0181	-1.76
Cc1ccc(CNC(=O)C(=O)NCC2OCCN2S(=O)(=O)c2ccc3c(c2)OCCO3)cc1 (centres undefined)	x	x	x	-4.5*
CCOC(=O)CSc1nnc(CNc2cccc(Cl)c2)n1-c1ccccc1	-0.197	-0.16	0.0381	-5.55*
C=C(C)COc1ccc(-c2nc(N)ncc2Oc2ccc(OC)cc2)c(O)c1	-1.53	-4.68*	0.0452	x
Cc1ccc2nc(NC3=NCN(C4CCCCC4)CN3)nc(C)c2c1	-0.0962	x	-0.36	x
CCOc1ccccc1C1C(C#N)=C(N)Oc2cc(N)ccc21 (centres undefined)	x	-2.11	x	0.132
O=C(c1cccnc1)N1CCCc2ccccc21	-2.97*	-0.53	0.0284	1.18
Cc1ccc(-n2c(=O)[nH]cc(C(=O)Nc3ccc4c(c3)OCCO4)c2=O)cc1	0.0948	-3.11*	-0.504	-0.0492
O=C1N2c3ccccc3CCc3cccc(c32)C1(O)C(F)(F)F (centres undefined)	-1.49	0.16	0.268	-5.63*
CC1(C)Cc2c(C#N)c(NCCN3CCOCC3)nc(-c3ccco3)c2CO1	0.667	-0.45	-0.168	0.858
COc1ccc(CNC(=O)C(c2ccco2)N(Cc2cccs2)C(=O)Cc2cccs2)cc1 (centres undefined)	-0.583	-1.76	-0.0951	-0.199
Fc1ccc(C2CC(c3ccco3)=NN2c2ccccc2)cc1 (centres undefined)	x	1.75	x	-0.83
CSC1=Nc2sc3c(c2C2=NCCN12)CCCC3	0.126	x	-11.2*	x
Cc1ccc(CNC(=O)C2CC(c3cccc(F)c3)=NO2)cc1 (centres undefined)	x	x	x	-1.84
CCOc1ccc(S(=O)(=O)N2CCN(c3ccc(C)cc3C)CC2)cc1	-0.925	x	-0.129	-4.68
CCOc1ccc2[nH]c(=O)c(C(c3nnnn3Cc3ccco3)N3CCC(C)CC3)cc2c1 (centres undefined)	0.203	0.6	0.519	x
Cc1[nH]nc(SCC(=O)N2CCC(C)CC2)c1[N+](=O)[O-]	x	-0.14	x	0.0206
O=C1CCCC2=C1C(O)(C(F)(F)F)C(=O)N2Cc1ccccc1 (centres undefined)	-0.913	-0.15	0.0374	0.045
CC1(C)CC(=O)C2=C(C1)N(c1ccc(F)cc1)C(=O)CC2c1ccsc1 (centres undefined)	x	x	x	0.31
SMILES	M1 agonist	Pyk2 oligo antag	M1 antagonist	Cav3 T inh
CCC(CC)C(=O)Nc1cc(C(=O)NCCc2ccccc2)ccc1Cl	x	1.15	x	0.0746
COc1cc(OC)cc(-c2nnc(SCC(=O)N3CCCc4ccccc43)o2)c1	-0.025	-1.59	-0.116	-4.33*
O=C(N1CCCCC1)C1(c2ccccc2)CCOCC1	0.641	0.16	0.277	-0.321
CCOc1ccc(N(CC(=O)Nc2ccc(C)c(C)c2)S(=O)(=O)c2c(C)noc2C)cc1	-0.489	x	0.0982	-4.95*
COC(=O)C1=NN(C(=O)c2ccc(C)cc2)C(O)(c2ccc(Cl)cc2)C1 (centres undefined)	x	x	x	-3.22*
O=C(O)c1ccccc1C(=O)N1CCN(c2ccccc2)CC1	-0.74	0.04	0.352	x
Cn1c(C(=O)O)c(CC(=O)N2CCC(Cc3ccccc3)CC2)c2ccccc21	x	1.59	x	x
Fc1ccc(Cn2c(SCc3ccc(F)c(F)c3)nnc2C(F)(F)F)cc1	x	-1.01	x	-3.79*
COc1cccc(C(=O)N(Cc2nc(-c3cccc(C)c3)no2)C(C)C)c1OC	1.04	-2.04	0.341	-5.76*
Clc1cc(Sc2ccc(Br)cc2)nnc1-c1ccccc1	x	-2.91	x	-5.29*
COc1ccc(N2CCN(S(=O)(=O)c3ccc(C(=O)NCc4ccco4)cc3)CC2)cc1	0.251	-1.29	0.561	-3.86*
COc1ccc(-c2noc(CCC(=O)N3CCN(c4cccc(C(F)(F)F)c4)CC3)n2)cc1	0.242	-0.11	-0.0688	-4.81*
Cn1cccc1Cc1nnc(SCC(=O)Nc2ccc(Cl)cc2)n1-c1ccc(F)cc1	0.065	x	-0.507	-9.77*
CN1CCN(C(=O)CCCOc2ccc(Cl)cc2Cl)CC1	-0.184	0.57	0.0462	0.35
Cn1c(=O)c2c(nc(NCc3ccccc3)n2Cc2ccc(F)cc2)n(C)c1=O	-1.92	x	0.806	-6.8*
Cc1ccc(C2N(C)c3ccccc3-c3nc4ccccc4n32)o1 (centres undefined)	x	-1.12	x	-5.37*
Cc1ncc(CCl)c2c1OC(C)(C)OC2	x	1.2	x	2.43
O=C(Nc1ccc(Cl)cc1)OCCn1nnnc1C(c1ccccc1Cl)N1CCOCC1 (centres undefined)	x	-2.6	x	-6.88*
C/C(=C\C(=O)OCCCCCCCCC(=O)O)C[C@@H]1OC[C@H](C[C@@H]2O[C@H]2[C@@H](C)[C@H](C)O)[C@@H](O)[C@H]1O	x	x	x	0.486
CCC(CC)c1nnc(NC(=O)c2c(C)nn(Cc3ccccc3Cl)c2C)s1	x	1.44	x	-3.97
Cc1ccc(Cl)cc1N1CCN(C(=O)C2CCN(c3nnc(-n4cccc4)s3)CC2)CC1	-0.637	x	-0.0132	-8.22*
O=C(c1nn(Cc2ccccc2)c(=O)c2ccccc12)N1CCN(c2ccccn2)CC1	-0.135	-1.43	0.00814	-5.61*
COc1ccc(S(=O)(=O)NCCSCc2ccco2)cc1Cl	1.13	0.57	-0.723	-5.96*
Cn1c(C(=O)NCCCN2CCCC2=O)cc2c(=O)n3ccccc3nc21	-0.994	x	1.55	x
CCN(CC(=O)Nc1ccc([N+](=O)[O-])cc1OC)CC(=O)NC(C)(C)C	x	0.2	x	x
O=C(NC1CCCCC1)/C(=N\O)c1ccccn1	-0.71	1.02	0.359	0.0032
Cc1ccc(C(C(=O)NC2CCCCC2)N2CCOCC2)cc1 (centres undefined)	-0.255	0.18	0.0548	0.68
CCN(CC)S(=O)(=O)c1cccc(-c2nnc(SCCCC(=O)c3ccc(F)cc3)o2)c1	0.228	0.04	-0.186	-4.73*
CCc1ccc(NC(=O)c2ccc3c(c2)C(=O)N(CCOC)C3Nc2ccc(CC)cc2)cc1 (centres undefined)	x	x	x	-2.53
O=C(CSc1nc2ccccc2s1)Nn1cnnc1	-0.297	0.52	0.138	-0.257
